Laboratory results from PubChem BioAssay.
Where a SMILES comes first, the peptide text is derived from it. [ ]: non-standard residue; d: D form. ξ: configuration not given here. ξV = CC(C)C(N)C(=O)O

What was measured:
[1] = tested on: Botulinum neurotoxin type F light chain protease (Clostridium botulinum); assay: Clostridium botulinum type F light chain protease inhibitors, microsphere substrate cleavage, validation (AID 588459); conditions: multiplex microsphere protease substrate cleavage assay, flow cytometry; at 10 µM; hits give high values
[2] = target: Botulinum neurotoxin type A (Clostridium botulinum) (UniProt P0DPI0); assay: BoNT/A light chain protease inhibitors, biochemical, multiplex microsphere flow cytometry, validation set (AID 588460); conditions: at 10 µM, hits give high values
Sequence of Botulinum neurotoxin type A (Clostridium botulinum) (P0DPI0 whole entry, looked up): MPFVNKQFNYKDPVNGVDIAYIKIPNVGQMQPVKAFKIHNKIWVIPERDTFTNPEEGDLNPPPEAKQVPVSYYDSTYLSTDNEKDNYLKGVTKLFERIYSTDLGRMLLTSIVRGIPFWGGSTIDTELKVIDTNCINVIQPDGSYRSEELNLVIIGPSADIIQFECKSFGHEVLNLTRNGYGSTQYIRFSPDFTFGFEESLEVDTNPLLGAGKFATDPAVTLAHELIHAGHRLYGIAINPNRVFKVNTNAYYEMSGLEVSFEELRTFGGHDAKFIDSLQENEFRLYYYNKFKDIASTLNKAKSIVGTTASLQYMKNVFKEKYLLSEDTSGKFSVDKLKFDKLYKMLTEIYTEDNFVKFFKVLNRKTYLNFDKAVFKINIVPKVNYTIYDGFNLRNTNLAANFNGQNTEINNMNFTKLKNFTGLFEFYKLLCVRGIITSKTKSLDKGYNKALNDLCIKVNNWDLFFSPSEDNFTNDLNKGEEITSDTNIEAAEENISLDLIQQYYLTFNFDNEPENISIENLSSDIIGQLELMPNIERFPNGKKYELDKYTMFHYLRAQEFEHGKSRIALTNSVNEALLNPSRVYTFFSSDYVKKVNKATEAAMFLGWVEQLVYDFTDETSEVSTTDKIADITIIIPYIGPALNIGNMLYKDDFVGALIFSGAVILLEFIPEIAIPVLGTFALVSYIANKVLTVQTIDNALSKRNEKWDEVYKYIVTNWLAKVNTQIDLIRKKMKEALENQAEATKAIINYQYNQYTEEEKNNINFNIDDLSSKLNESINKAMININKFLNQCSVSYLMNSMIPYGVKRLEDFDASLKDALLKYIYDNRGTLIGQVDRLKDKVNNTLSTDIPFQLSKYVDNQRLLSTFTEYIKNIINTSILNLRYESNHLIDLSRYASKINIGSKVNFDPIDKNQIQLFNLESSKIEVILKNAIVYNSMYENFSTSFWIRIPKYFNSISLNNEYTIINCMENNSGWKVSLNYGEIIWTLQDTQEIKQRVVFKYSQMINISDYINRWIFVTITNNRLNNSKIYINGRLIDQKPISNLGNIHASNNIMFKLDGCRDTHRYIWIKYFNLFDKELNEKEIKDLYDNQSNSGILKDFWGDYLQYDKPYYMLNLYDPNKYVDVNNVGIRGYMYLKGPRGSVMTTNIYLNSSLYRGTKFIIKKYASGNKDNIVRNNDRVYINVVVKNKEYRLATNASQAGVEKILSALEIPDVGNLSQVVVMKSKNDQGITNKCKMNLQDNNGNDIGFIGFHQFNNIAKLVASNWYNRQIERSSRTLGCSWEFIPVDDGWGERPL

[3] = target: Lethal factor (Bacillus anthracis) (UniProt P15917); assay: Bacillus anthracis lethal factor inhibition, microsphere flow cytometry protease assay, validation at 10 µM (AID 588461); conditions: multiplex microsphere protease cleavage assay, hits give high values
Sequence of Lethal factor (Bacillus anthracis) (P15917 whole entry, looked up): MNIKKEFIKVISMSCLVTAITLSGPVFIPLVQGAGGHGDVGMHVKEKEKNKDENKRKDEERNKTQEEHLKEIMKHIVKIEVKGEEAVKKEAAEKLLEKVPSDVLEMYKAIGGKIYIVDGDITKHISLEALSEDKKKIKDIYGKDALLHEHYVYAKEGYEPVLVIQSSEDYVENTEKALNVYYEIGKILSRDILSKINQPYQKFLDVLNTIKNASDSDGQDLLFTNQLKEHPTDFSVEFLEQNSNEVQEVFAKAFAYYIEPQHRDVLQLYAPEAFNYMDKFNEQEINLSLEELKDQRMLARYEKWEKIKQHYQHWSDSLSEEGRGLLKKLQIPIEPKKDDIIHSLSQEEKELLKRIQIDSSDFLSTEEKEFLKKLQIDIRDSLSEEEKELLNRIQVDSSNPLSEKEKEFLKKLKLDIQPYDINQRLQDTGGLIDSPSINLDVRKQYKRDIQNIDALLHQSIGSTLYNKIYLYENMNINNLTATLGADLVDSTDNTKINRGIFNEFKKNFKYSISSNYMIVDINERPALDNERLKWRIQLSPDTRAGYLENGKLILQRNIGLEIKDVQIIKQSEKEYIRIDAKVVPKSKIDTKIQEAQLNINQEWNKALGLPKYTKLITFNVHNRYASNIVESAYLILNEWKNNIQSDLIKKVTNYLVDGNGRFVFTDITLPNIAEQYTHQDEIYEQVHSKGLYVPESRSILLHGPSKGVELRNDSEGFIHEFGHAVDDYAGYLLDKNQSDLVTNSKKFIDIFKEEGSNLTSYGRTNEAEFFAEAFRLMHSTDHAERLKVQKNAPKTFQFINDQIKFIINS

Measured: inhibition

COc1ccc(CNC(=O)C2CCN(C(=O)[C@@H](CC(C)C)NC(=O)OC(C)(C)C)CC2)cc1
inactive: [1] 1.1% | [2] -0.8% | [3] -3.7%

Cn1c(=O)c(C(=O)NCCO)c(O)c2ccccc21
inactive: [1] 0.4% | [2] -0.1% | [3] -2.2%

Cc1ccc2c(c1)C(C)(C)[C@]1(C)NC(=O)CCN21
inactive: [1] -1.8% | [2] -0.2% | [3] 0%

COc1ccc(C(CC(=O)N2CCOCC2)C(C)C)cc1 (configuration not stated)
inactive: [1] -4.7% | [2] -1.9% | [3] -8.6%

COc1cc(-c2cccs2)cc(=O)c2c(C)oc(C)c12
inactive: [1] 1.4% | [2] 2.1% | [3] -4%

O=C(O)CCC(=O)c1ccc(-c2ccccc2)cc1
inactive: [1] -4.5% | [2] -1.1% | [3] 2.1%

COc1ccc(/C=C2\CCc3ccccc3C2=O)c(OC)c1OC
inactive: [1] 6.4% | [2] 0.8% | [3] 3.9%

CN(C)CCCNc1ncnc2c1cnn2-c1ccccc1
inactive: [1] 0.3% | [2] -0.3% | [3] -4%

CCCC(=O)O[C@]1(C(=O)CCl)[C@@H](C)C[C@H]2[C@@H]3CCC4=CC(=O)C=C[C@]4(C)[C@@]3(F)C(=O)C[C@@]21C
inactive: [1] 0.9% | [2] -0.6% | [3] 1%

COc1cccc2c(=O)c3ccccc3oc12
inactive: [1] 12.6% | [2] 3.9% | [3] -4.2%

CC1CCCC(C)N1NC(=O)c1ccc(Cl)c(S(N)(=O)=O)c1 (configuration not stated)
inactive: [1] -0.2% | [2] 0.8% | [3] 5.8%

COc1ccc(-c2c(NC(=O)c3ccco3)n(C)c3ccccc3c2=O)cc1
inactive: [1] 1.5% | [2] 0.4% | [3] -0.7%

CC(=O)NC(C(=O)NCC(N)=O)C(C)C (configuration not stated) (Ac-[ξV]-Gly-NH2)
inactive: [1] -3% | [2] 0.1% | [3] 0.5%

O=C(O)CCCCCN1C(=O)C(=O)/C(=C(/O)c2ccccc2)C1c1ccccc1 (configuration not stated)
inactive: [1] 0.2% | [2] 0.9% | [3] -6.7%

CCCCCCCCNC(C)C(O)c1ccc(SC(C)C)cc1 (configuration not stated)
inactive: [1] -4.9% | [2] -1.5% | [3] -9.4%

CCOc1ccc(C(NC(C)=O)c2ccc(OC)c(OC)c2)cc1 (configuration not stated)
inactive: [1] -2.9% | [2] -0.9% | [3] 5.8%

COC(=O)c1cc(-c2ccc(C)o2)nc2ccccc12
inactive: [1] 1.8% | [2] 2% | [3] 2.2%

CCc1c(C)c2ccc(OCC(=O)OC(C)C)c(C)c2oc1=O
inactive: [1] -1.9% | [2] -0.4% | [3] -1.3%

COc1ccc(NC(=O)Nc2ccc(C(C)C)cc2)cc1
inactive: [1] 2.7% | [2] 1.5% | [3] 5.7%

O=C(CCCCCCCC(=O)c1ccccc1)c1ccccc1
inactive: [1] -2% | [2] -2.3% | [3] -9.8%

CCOC(=O)C1(CCCc2ccccc2)CCN(C2CCN(C(C)=O)CC2)CC1
inactive: [1] 0.1% | [2] 1.4% | [3] -6.4%

CCCN1C[C@H](CSC)C[C@@H]2c3cccc4[nH]cc(c34)C[C@H]21
inactive: [1] -8.5% | [2] -1.6% | [3] -33.7%

COC(=O)c1cc(OC)c(OC)cc1NC(=O)CN1C(=O)c2ccccc2C1=O
inactive: [1] -3.5% | [2] -1% | [3] -5.5%

Cc1csc(-c2coc3cc(O)cc(C)c3c2=O)n1
inactive: [1] 0.3% | [2] 1.7% | [3] 0.3%

O=C(N/N=C/c1ccc([N+](=O)[O-])o1)c1ccc(O)cc1
inactive: [1] 0.2% | [2] -3.9% | [3] -11.9%

COc1cc2c(cc1OC)-c1nnc(C)n1C(C)(C)C2
inactive: [1] 0.7% | [2] 0.2% | [3] -2.5%

Cc1cnc(N)c2c(=O)oc3ccccc3c12
inactive: [1] 1.3% | [2] 0.4% | [3] -4.6%

CCS(=O)(=O)CCn1c([N+](=O)[O-])cnc1C
inactive: [1] 2.2% | [2] 0.7% | [3] 3.7%

COc1cc2c(cc1OC)/C(=C/c1ccc(Cl)cc1)C(=O)OC2
inactive: [1] -0.2% | [2] 0.8% | [3] -1.5%
